Data taken from PubChem BioAssay (NCATS).
Records with an inconclusive call do not appear. Calls of active or inactive are those of the source. Calls come from the whole dose curve; as a rule, active = well fitted curve in the direction sought with a large enough effect; inconclusive = small, poorly fitted or top-dose-only effect, or another doubt; inactive = no such curve, though single readings can be large; an effect the other way counts as inactive or inconclusive.

Experiments:
[1] = biological target: Arylsulfatase A (Homo sapiens) (UniProt P15289); experiment: qHTS screen for enhancers of Arylsulfatase A (ASA1): LOPAC Validation Assay (AID 720538); note: potency is the fitted concentration of half-maximal effect
Arylsulfatase A (Homo sapiens), sequence (P15289 whole entry, looked up): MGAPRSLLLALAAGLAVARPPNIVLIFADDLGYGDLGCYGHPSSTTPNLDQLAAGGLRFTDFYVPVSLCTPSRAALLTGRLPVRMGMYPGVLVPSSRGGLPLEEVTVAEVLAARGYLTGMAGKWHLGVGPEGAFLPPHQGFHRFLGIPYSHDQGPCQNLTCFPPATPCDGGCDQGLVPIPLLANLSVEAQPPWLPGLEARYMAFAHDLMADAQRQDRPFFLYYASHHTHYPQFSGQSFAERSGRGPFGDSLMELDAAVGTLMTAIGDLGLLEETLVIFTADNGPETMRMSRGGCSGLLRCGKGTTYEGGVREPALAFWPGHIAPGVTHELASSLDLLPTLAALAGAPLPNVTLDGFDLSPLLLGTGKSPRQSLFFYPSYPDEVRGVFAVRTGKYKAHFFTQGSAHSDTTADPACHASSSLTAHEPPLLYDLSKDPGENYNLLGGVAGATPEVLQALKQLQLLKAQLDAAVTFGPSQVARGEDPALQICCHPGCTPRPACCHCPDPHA
Method in brief: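 First, ASA-I179S fibroblasts from an MLD patient adhered for 6 hrs. Next, compounds were added for 48h. Then pNCS substrate (0.5mM final) with lysis buffer reacted 14h at room temperature before NaOH stop and fluorescence measurement.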

[2] = qHTS for compounds that reverse cellular toxicity of Amyloid beta (A-beta) peptide in yeast: LOPAC Validation Assay (AID 720559);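 note: plate controls were DMSO for no effect and equimolar ferric chloride plus clioquinol rescue for full effect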
Method in brief: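 Activity is expressed relative to DMSO and an equimolar ferric chloride/clioquinol mix. Compounds were pinned into medium with A-beta-expressing yeast, grown 48 hr at 30 C, then read by absorbance at 600 nm.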

[3] = qHTS for Activators of Parkin Expression: LOPAC Validation Assay (NLuc Reporter) (AID 720572;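 note: 0% = DMSO and 100% = positive control compound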)
Method in brief: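 Parkin promoter-driven FLuc/NLuc neuronal reporter cells; 24 h plating, 7-pt dose response, 24 h at 37 C/5% CO2; FLuc then NanoLuc reagent, 10 min each, luminescence; DMSO/positive control normalized.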

[4] = qHTS for Activators of Parkin Expression: LOPAC Validation Assay (FLuc Reporter) (AID 720573;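 note: 0% = DMSO and 100% = positive control compounds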)
Method in brief: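 A neuronal cell line harbouring FLuc and NLuc reporters behind the Parkin promoter was exposed to compounds for 24 h. Firefly luciferase signal, measured after 10 min with detection reagent, was scaled to DMSO and positive-control wells.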

[5] = biological target: T1, Hexokinase-4 (Homo sapiens) + Glucokinase regulatory protein (Homo sapiens) (UniProt P35557+Q14397); experiment: qHTS assay for inhibitors of recombinant human GCK-GKRP interaction: Diaphorase-coupled assay (AID 743205)
T1 sequence (P35557 whole entry, looked up): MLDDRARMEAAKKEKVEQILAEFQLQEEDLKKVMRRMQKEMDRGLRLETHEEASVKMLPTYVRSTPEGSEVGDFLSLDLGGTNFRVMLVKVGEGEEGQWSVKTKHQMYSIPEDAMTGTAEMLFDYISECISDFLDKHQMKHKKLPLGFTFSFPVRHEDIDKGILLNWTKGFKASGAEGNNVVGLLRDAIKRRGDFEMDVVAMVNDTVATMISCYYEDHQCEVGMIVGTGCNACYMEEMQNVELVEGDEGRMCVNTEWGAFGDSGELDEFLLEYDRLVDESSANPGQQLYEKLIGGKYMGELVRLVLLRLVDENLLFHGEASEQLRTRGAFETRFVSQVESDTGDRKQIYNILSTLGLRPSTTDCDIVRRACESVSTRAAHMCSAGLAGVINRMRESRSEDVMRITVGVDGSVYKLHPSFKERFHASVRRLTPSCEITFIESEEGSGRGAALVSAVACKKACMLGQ
T1 sequence (Q14397 whole entry, looked up): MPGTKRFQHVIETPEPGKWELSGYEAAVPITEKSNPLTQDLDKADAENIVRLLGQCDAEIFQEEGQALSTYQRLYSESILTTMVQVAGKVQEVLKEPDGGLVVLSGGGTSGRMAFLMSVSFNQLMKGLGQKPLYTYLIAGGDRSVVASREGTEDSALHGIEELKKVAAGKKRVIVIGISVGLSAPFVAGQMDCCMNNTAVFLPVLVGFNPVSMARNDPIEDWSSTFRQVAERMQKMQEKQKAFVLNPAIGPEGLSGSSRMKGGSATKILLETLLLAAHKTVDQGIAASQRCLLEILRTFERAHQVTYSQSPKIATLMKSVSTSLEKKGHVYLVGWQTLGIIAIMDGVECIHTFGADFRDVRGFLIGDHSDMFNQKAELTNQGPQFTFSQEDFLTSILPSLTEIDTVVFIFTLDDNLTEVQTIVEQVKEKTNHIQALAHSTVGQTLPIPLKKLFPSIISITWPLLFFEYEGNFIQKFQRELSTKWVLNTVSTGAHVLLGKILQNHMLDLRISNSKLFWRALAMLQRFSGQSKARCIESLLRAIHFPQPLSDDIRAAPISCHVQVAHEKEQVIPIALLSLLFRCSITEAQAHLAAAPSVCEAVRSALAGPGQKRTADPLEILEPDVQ
Method in brief: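 Inhibitors of the GCK–GKRP complex relieve GKRP suppression of GCK, detected through a G6PDH–diaphorase cascade reducing resazurin. Human GST-GCK and FLAG-GKRP are used at 10 nM with 5 mM glucose and 0.4 mM ATP.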

[6] = biological target: T1, Hexokinase-4 (Homo sapiens) + Glucokinase regulatory protein (Homo sapiens); experiment: qHTS assay for inhibitors of recombinant human GCK-GKRP interaction: ADP-Glo assay (AID 743206);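 note: plate controls were DMSO plus enzyme for no effect and no enzyme for full effect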
Method in brief: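 GST-GCK and FLAG-GKRP (15 nM each in the dispensed mix, with 2 uM S6P) react with 0.4 mM ATP and 5 mM glucose (final) in Hepes pH 7.6 for 60 min at room temperature. ADP is measured by ADP-Glo luminescence.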

[7] = biological target: T1, Hexokinase-4 (Homo sapiens) + Glucokinase regulatory protein (Homo sapiens); experiment: qHTS assay for inhibitors of recombinant human GCK-GKRP interaction: HTRF assay (AID 743207);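 note: 0% = DMSO with GCK present and -100% = DMSO wells lacking GCK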
Method in brief: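 Steps: dispense GCK–GKRP complex (5 nM each, GST- and FLAG-tagged) with 2 uM S6P; pin in compounds; add XL665/Eu-cryptate-labelled antibodies; incubate 60 min at room temperature; read time-resolved FRET at 665 and 615 nm.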

[8] = qHTS Assay for Identifying Gametocytocidal Compounds (AID 743244); note: potency is the fitted concentration of half-maximal effect;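 for max response: % is set by controls: 0 for no effect and ±100 for the full control effect; actives lower the fluorescent signal which means gametocytes are killed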; conditions: P. falciparum 3D7 stage III-V gametocytes, alamarBlue, 72 h; max response: hits give low values
Method in brief: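 3D7 gametocytes, stages III–V, 20,000/well; cpd 72 h, 37 °C/5% CO2; + alamarBlue 24 h; fluor. Ex 525/Em 598.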

C=CCN1CC[C@]23c4c5ccc(O)c4O[C@H]2/C(=N/NC(=O)c2ccccc2)CC[C@@]3(O)[C@H]1C5
inactive: Potency [1] | outcome [2] | Potency [3] | outcome [4] | Potency [5] | outcome [6] | outcome [7] | max response [8] 8.77%

COc1ccc2c(c1O)-c1cccc3c1[C@@H](C2)N(C)CC3
inactive: Potency [1] | outcome [2] | Potency [3] | outcome [4] | Potency [5] | outcome [6] | outcome [7] | max response [8] 27.6%

N[C@@H](CCl)C(=O)O
inactive: Potency [1] | outcome [2] | Potency [3] | outcome [4] | Potency [5] | outcome [6] | outcome [7] | max response [8] 3.64%

Ic1ccccc1CNC1C2CCN(CC2)C1C(c1ccccc1)c1ccccc1 (configuration not stated)
active: Potency [8] 1.78 µM
inactive: Potency [1] | outcome [2] | Potency [3] | outcome [4] | Potency [5] | outcome [6] | outcome [7]

O=C1CC[C@@]2(O)C3Cc4ccc(O)c5c4C2(CCN3CC2CC2)[C@H]1O5 (some centres not stated)
active: Potency [1] 0.426 µM
inactive: outcome [2] | Potency [3] | outcome [4] | Potency [5] | outcome [6] | outcome [7] | max response [8] 16.9%

CCCN1CC[C@@H]2c3cc(O)ccc3CC[C@@H]21
inactive: Potency [1] | outcome [2] | Potency [3] | outcome [4] | Potency [5] | outcome [6] | outcome [7] | max response [8] 20.4%

NC(C(=O)O)c1cc(=O)[nH]o1 (configuration not stated)
inactive: Potency [1] | outcome [2] | Potency [3] | outcome [4] | Potency [5] | outcome [6] | outcome [7] | max response [8] 7.64%

Nc1ccc(CCN2CCN(c3cccc(C(F)(F)F)c3)CC2)cc1
inactive: Potency [1] | outcome [2] | Potency [3] | outcome [4] | Potency [5] | outcome [6] | outcome [7] | max response [8] 14.5%

CN1CC[C@@]2(C)c3cc(OC(=O)Nc4ccccc4)ccc3N(C)[C@@H]12
active: Potency [8] 1.12 µM
inactive: Potency [1] | outcome [2] | Potency [3] | outcome [4] | Potency [5] | outcome [6] | outcome [7]

CCCN1CCc2cccc3c2[C@H]1Cc1ccc(O)c(O)c1-3
active: Potency [8] 2.82 µM
inactive: Potency [1] | outcome [2] | Potency [3] | outcome [4] | Potency [5] | outcome [6] | outcome [7]

NC(N)=NOCC[C@H](N)C(=O)O
inactive: Potency [1] | outcome [2] | Potency [3] | outcome [4] | Potency [5] | outcome [6] | outcome [7] | max response [8] -9%

C#CCN[C@H](C)Cc1ccccc1
inactive: Potency [1] | outcome [2] | Potency [3] | outcome [4] | Potency [5] | outcome [6] | outcome [7] | max response [8] 19.2%

NCC(CP(=O)(O)O)c1ccc(Cl)cc1 (configuration not stated)
inactive: Potency [1] | outcome [2] | Potency [3] | outcome [4] | Potency [5] | outcome [6] | outcome [7] | max response [8] 18.6%

CO[C@H]1CC=C2CCN3CCC4=C(CC(=O)OC4)[C@]23C1
inactive: Potency [1] | outcome [2] | Potency [3] | outcome [4] | Potency [5] | outcome [6] | outcome [7] | max response [8] -3.4%

NC(=O)c1ccc(OCC(O)CN2CC=C(c3ccc(F)cc3)CC2)cc1 (configuration not stated)
inactive: Potency [1] | outcome [2] | Potency [3] | outcome [4] | Potency [5] | outcome [6] | outcome [7] | max response [8] 10.4%

C/C(O)=C(\C#N)C(=O)Nc1cc(Br)ccc1Br
inactive: Potency [1] | outcome [2] | Potency [3] | outcome [4] | Potency [5] | outcome [6] | outcome [7] | max response [8] -6.48%

COc1ccc(CNC(=O)/C=C/c2ccc3[nH]cc(CCN(C)C)c3c2)cc1
inactive: Potency [1] | outcome [2] | Potency [3] | outcome [4] | Potency [5] | outcome [6] | outcome [7] | max response [8] -2.88%

CN(C(=O)Cc1ccc(Cl)c(Cl)c1)C(CN1CCCC1)c1cccc(OCC(=O)O)c1 (configuration not stated)
inactive: Potency [1] | outcome [2] | Potency [3] | outcome [4] | Potency [5] | outcome [6] | outcome [7] | max response [8] 13%

CCCn1c(C)c(C(=O)c2ccc3ccccc3c2)c2ccccc21
inactive: Potency [1] | outcome [2] | Potency [3] | outcome [4] | Potency [5] | outcome [6] | outcome [7] | max response [8] 6.14%

CCCN(CCC)C1CCc2cccc(O)c2C1 (configuration not stated)
inactive: Potency [1] | outcome [2] | Potency [3] | outcome [4] | Potency [5] | outcome [6] | outcome [7] | max response [8] 13.2%

CC(N)Cc1c[nH]c2ccc(OCc3cccs3)cc12 (configuration not stated)
inactive: outcome [2] | Potency [3] | outcome [4] | Potency [5] | outcome [6] | outcome [7]
active: Potency [8] 1.41 µM

C=CCN1CCc2cccc3c2[C@H]1Cc1ccc(O)c(O)c1-3
active: Potency [8] 1.12 µM
inactive: outcome [2] | Potency [3] | outcome [4] | Potency [5] | outcome [6] | outcome [7]

NCCc1c[nH]c2ccc(C(N)=O)cc12
inactive: outcome [2] | Potency [3] | outcome [4] | Potency [5] | outcome [6] | outcome [7] | max response [8] 47.6%

C[N+]1(C)C2CCC1CC(OC(=O)c1c[nH]c3ccccc13)C2 (configuration not stated)
inactive: outcome [2] | Potency [3] | outcome [4] | Potency [5] | outcome [6] | outcome [7] | max response [8] -2.89%

CCCN(CCC)[C@H]1CCc2c(F)ccc(O)c2C1
inactive: outcome [2] | Potency [3] | outcome [4] | Potency [5] | outcome [6] | outcome [7]

COc1ccc2c(c1)c(CCN1CCOCC1)c(C)n2C(=O)c1cccc(Cl)c1Cl
inactive: outcome [2] | Potency [3] | outcome [4] | Potency [5] | outcome [6] | outcome [7]

CC(N)[C@H](O)c1ccc(O)c(O)c1 (some centres not stated)
inactive: outcome [2] | Potency [3] | outcome [4] | Potency [5] | outcome [6] | outcome [7] | max response [8] 7.97%
